In the library only some 2.9% were active in any assay of this set; here they are far more common.
Cardio protect = myocardial damage modulation in H9c2 cells; H9c2 cardiomyocytes, H2O2 injury protection, ATPLite, 2 h; protection from H2O2 cell death, % at 20 µM; hit rate 0.63% among 360,000; AID 588492;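 active = compounds giving at least 50% protection of heart cells from peroxide-induced death in the single-dose screen, raw or plate-pattern-corrected value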
Myeloid diff 2 = compounds promoting myeloid differentiation. ER-HoxA9 myeloid progenitors, lysozyme-GFP differentiation, flow cytometry. calls only at 10 µM. hit rate 1% among 360,000. AID 624256;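 active = normalized GFP-positive differentiation at or above the plate's own cutoff, the solvent-only control mean plus 3 SD; inconclusive = no clear call, values can overlap the other calls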;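 note: cells exposed to compound for four days before flow analysis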
ABHD5-PLIN5 inh = inhibitors of human ABHD5-perilipin-5 interaction; Q00G26+Q8WTS1; Split G. princeps luciferase complementation, luminescence, 4 h; inhibition, % at 4 µM; hit rate 0.78% among 360,000; AID 602281;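 active = inhibition above the mean inhibition across every tested compound plus 3 SD, cut at about 22% in these data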
DAGLB inh = diacylglycerol lipase beta (human) inhibition. AID 504411. HEK293T DAGLB membrane lysate, EnzChek fluorogenic substrate. inhibition, % at 5.17 µM. hit rate 0.059% among 340,000. Q8NCG7; in the data active = inhibition above about 34%
Rtt109 Vps75 = blocks Candida albicans Rtt109/Vps75 acetyltransferase activity. AID 540336. purified Rtt109/Vps75, ThioGlo CoA-SH fluorescence, 4 h. inhibition, % at 34.9 µM. hit rate 0.16% among 330,000;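 active = inhibition of at least 50% in every replicate; inconclusive = best replicate reaches 50% inhibition but some replicates fall short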
Target sequence (Q5AAJ8 whole entry, looked up): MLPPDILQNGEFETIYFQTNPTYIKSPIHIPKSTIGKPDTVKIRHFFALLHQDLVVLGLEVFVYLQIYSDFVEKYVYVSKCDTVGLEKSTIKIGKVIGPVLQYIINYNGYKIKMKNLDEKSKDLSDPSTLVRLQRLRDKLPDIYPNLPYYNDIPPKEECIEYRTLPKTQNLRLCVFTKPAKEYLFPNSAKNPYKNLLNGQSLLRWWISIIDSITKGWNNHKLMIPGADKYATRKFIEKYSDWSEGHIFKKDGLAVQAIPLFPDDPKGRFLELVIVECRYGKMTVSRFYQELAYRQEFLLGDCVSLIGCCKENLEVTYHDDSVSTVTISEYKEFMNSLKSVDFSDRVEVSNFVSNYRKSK
HGIII-sPLA2 inh = Inhibits HGIII-sPLA2 liposome hydrolysis, primary screen; AID 743126; hit rate 0.56% among 370,000; inhibition, % at 12.2 µM; QFRET BODIPY PC-A2 liposome hydrolysis, fluorescence; Q9NZ20;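 active = inhibition above mean plus 3 SD of compounds lying within the high and low control bounds, cut at about 19% in these data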
DAGLB inh conf = DAGLB (human) inhibition, confirmation screen; shares compounds with DAGLB inh; hit rate 73% among 190; inhibition, % at 5.17 µM; HEK293T DAGLB membrane lysate, EnzChek fluorogenic substrate; AID 504445;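 active = mean inhibition over triplicate wells above a set limit taken from the primary lipase screen, cut at about 34% in these data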
Numbers stand for hits; i = inactive; ? = inconclusive; nt = not tested or not shown; ! = repeats disagree.

SMILES	Cardio protect	Myeloid diff 2	ABHD5-PLIN5 inh	DAGLB inh	Rtt109 Vps75	HGIII-sPLA2 inh	DAGLB inh conf
CCCC/C(C)=N/NC(=O)CN(c1ccc(Br)cc1)S(=O)(=O)c1ccccc1	i	i	i	i	i	i	nt
Cc1ccc(S(=O)(=O)/N=C2\C=C(Nc3cccc(C(=O)O)c3)C(=O)c3ccccc32)cc1	i	i	i	37.0	i	i	39.8
COc1cc([C@H]2c3[nH]c4ccccc4c3C[C@H]3C(=O)N4[C@@H](c5cc(OC)c(OC)c(OC)c5)c5[nH]c6ccccc6c5C[C@H]4C(=O)N23)cc(OC)c1OC	i	i	i	34.9	i	nt	42.9
Cc1ccc(CCNC(=O)c2cccc(NC3=NC4CS(=O)(=O)CC4S3)c2)cc1 (centres undefined)	i	i	i	i	i	i	nt
CC/C(=N\Nc1ccc([N+](=O)[O-])cc1[N+](=O)[O-])c1ccc(O)cc1	i	i	i	38.6	i	i	37.9
COc1cc(OC)c2ccc(=O)oc2c1C(CC(=O)N1CCOCC1)c1ccc2c(c1)OCO2 (centres undefined)	i	i	i	i	i	i	nt
N#C/C(=N\Nc1ccc([N+](=O)[O-])cc1)C(N)=S	i	i	i	37.6	i	i	i
COc1ccc(/C=N/Nc2ccc(C(F)(F)F)cc2[N+](=O)[O-])cc1O	i	i	i	39.8	i	i	63.9
O=C1c2cccc(Cl)c2C(=O)c2c1cccc2N1CCCC1	i	i	i	44.4	i	i	63.8
CC1=C(O)C(=O)C(c2c(C)cc(C)c(Br)c2C)=C(O)C1=O	i	i	i	43.4	nt	i	i
CCOC1=C2[C@@H](CN(S(=O)(=O)c3ccc(C)cc3)[C@H]2c2ccccc2F)[C@H]2C(=O)N(C3CCCCC3)C(=O)[C@H]2C1	i	i	i	nt	nt	i	nt
C#CCOCCOCCOCCNc1nc(N2CCN(C(=O)CCCCCCCCCCNC(=O)Cn3cc(C[C@@H](C)O)nn3)CC2)nc(N2CCN(C(=O)CCCCCCCCCCNC(=O)[C@H](CO)n3cc(CCCSC)nn3)CC2)n1	i	i	i	i	i	i	nt
CCCCc1ccc(C2C3=C(CC(C)(C)CC3=O)NC3=C2C(=O)c2ccccc23)cc1 (centres undefined)	i	i	i	45.9	i	i	i
N#C/C(=C\c1ccc(O)c(O)c1)C(=O)NCCCc1ccccc1	88.7	i	i	40.3	i	i	i
Cc1c(C)n(Cc2ccccc2)c2ncnc(NCCCO)c12	i	i	i	i	nt	i	nt
O=[N+]([O-])c1ccc2c(c1)CNc1ccccc1O2	i	i	i	i	i	i	nt
COC(=O)c1ccccc1NC1=C/C(=N\S(=O)(=O)c2cccs2)c2ccccc2C1=O	i	?	i	41.6!	i	i	55.3
N#C/C(=C\c1ccc(O)c([N+](=O)[O-])c1)c1nc2ccccc2s1	i	i	i	37.5	i	i	38.9
Nc1cc([N+](=O)[O-])cc2oc(-c3ccccc3)cc12	i	i	i	36.9	i	i	36.9
CC(=O)Nc1ccc(C(=O)COC(=O)CCS(=O)(=O)c2ccccc2)cc1	i	i	i	i	i	i	nt
O=[N+]([O-])c1ccc(C[n+]2ccc(Cc3ccccc3)cc2)cc1	i	i	i	i	i	i	nt
C/C(C/C(C)=C1/SC(=S)NC1=O)=C1\SC(=S)NC1=O	i	i	i	47.1	i	i	35.3
Cc1ccc(Cc2c(C)[nH]c(=S)[nH]c2=O)cc1	i	i	i	i	i	i	nt
Cc1ccc(S(=O)(=O)NNC(=O)c2ccncc2)cc1[N+](=O)[O-]	i	i	i	i	i	i	nt
CC1(C)CC(=O)C2=C(C1)N=C1c3ccccc3C(=O)C1C2c1ccc(Cl)cc1 (centres undefined)	i	i	22.1	36.8	i	i	35.0
SMILES	Cardio protect	Myeloid diff 2	ABHD5-PLIN5 inh	DAGLB inh	Rtt109 Vps75	HGIII-sPLA2 inh	DAGLB inh conf
O=C(NCCCN1CCOCC1)c1c(-c2ccccc2)oc2c1C(OCCCCCO)CCC2 (centres undefined)	nt	i	i	nt	nt	i	nt
CCOC(=O)c1cc(C)n(-c2c(C)n(C)n(-c3ccccc3)c2=O)c1C	i	i	i	i	i	i	nt
CC(C)NC(=O)CSc1nnc(-c2ccncc2)n1-c1ccccc1	i	i	i	i	i	i	nt
O=Nc1c(-c2c(O)[nH]c3cc(Br)ccc23)[nH]c2ccccc12	i	?	i	47.2	i	i	59.2
CC1=NN(c2ccc(Cl)cc2)C(=O)/C1=C\c1cccn1-c1ccc(S(N)(=O)=O)cc1	i	i	i	36.5	i	i	i
COC(=O)c1cc2c(c3c4cc(OC)ccc4n(S(=O)(=O)c4ccc(OC)cc4)c13)C(=O)N(C)C2	nt	nt	nt	nt	nt	i	nt
Cn1cc(/C=C2\SC(=O)NC2=S)c2ccccc21	i	i	i	36.7	i	i	54.1
CC(=O)Oc1cc2c3c(c1)/C(=C1/SC(=S)NC1=O)C(=O)N3C(C)(C)C=C2C	i	i	i	50.2	i	i	59.4
Cc1ccc(S(=O)(=O)/N=C2\C=C(Nc3cccc(C(=O)O)c3)C(=O)c3ccccc32)c(C)c1	i	i	i	45.7	i	i	46.0
CSc1nnc(SCC2=NNC(=O)SC2)s1	i	i	i	i	i	i	nt
CC1CCCN(C(=S)NC2CCCC2)C1 (centres undefined)	i	i	i	i	i	i	nt
CCCCOc1ccc(C(=O)Nc2ccc(S(=O)(=O)Nc3onc(C)c3C)cc2)cc1	i	i	i	i	i	i	nt
O=c1cc2oc3cc(O)c(O)cc3c(-c3ccccc3[N+](=O)[O-])c-2cc1O	i	i	i	43.4	i	i	i
CC(C)(C)c1ccc(S(=O)(=O)/N=C2\C=C(NS(=O)(=O)c3ccccc3)C(=O)c3ccccc32)cc1	i	i	i	39.4	i	i	63.7
O=C(/C=C/c1ccccc1)N1CCN(CCN2C(=O)c3cccc4cccc(c34)C2=O)CC1	i	i	i	i	i	i	nt
c1ccc(-[n+]2nc(Nc3cccc4ccccc34)sc2-c2c3ccccc3cc3ccccc23)cc1	i	?	i	43.3	i	nt	41.4
CN1CCc2c(sc(NC(=O)c3ccc(C(=O)c4ccccc4)cc3)c2C(N)=O)C1	i	?	i	i	i	i	nt
COc1ccc(OC)c(S(=O)(=O)N2CCC(C(=O)Nc3cccc(C)c3)CC2)c1	i	i	i	i	i	i	nt
CCN(C[C@H]1N[C@@](CC)(C(=O)OC)[C@H]2C(=O)N(Cc3ccccc3)C(=O)[C@@H]12)C(=O)Nc1ccc(C(F)(F)F)cc1	i	i	i	i	i	i	nt
N=C1C(c2nc3ccccc3s2)=C(O)CN1NC(=O)c1ccccc1[N+](=O)[O-]	i	i	i	37.4	i	i	52.6
NC(=O)CC(NC(=O)c1ccc(Br)cc1)c1ccc(NCCc2ccc(F)cc2)c([N+](=O)[O-])c1 (centres undefined)	i	i	i	38.6	i	i	75.7
O=C(NCCO)c1ccc2nc(-c3ccco3)c(-c3ccco3)nc2c1	i	i	i	i	i	i	nt
Cc1[nH]n2c(=O)cc(-c3ccc([N+](=O)[O-])cc3)nc2c1-c1ccccc1	i	i	i	47.7	i	i	41.6
